From PubChem BioAssay (NCI)
The panel holds about 83,000 compounds, 20% with a hit somewhere; the sample as a whole holds those more often.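 Activity criterion: percent growth below 10, measured after cells in 96-well plates were exposed to a single compound concentration for 48 hours.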 Values without a mark were called inactive. Active and inactive are the calls of the source.

Tests used:
Assay in all cases: NCI-60 one-dose screen, 48 h (100 = growth as untreated, 0 = no growth, -100 = all killed)
Details in all cases: 10 µM unless noted
[1] = test system: NCI-H23 lung
[2] = test system: NCI-H226 lung
[3] = test system: NCI-H322M lung
[4] = test system: HOP-62 NSCLC
[5] = test system: NCI-H460 lung
[6] = test system: HOP-92 NSCLC
[7] = test system: NCI-H522 lung
[8] = test system: A549/ATCC NSCLC
[9] = test system: 786-0 renal
[10] = test system: COLO 205 colon
[11] = test system: DU-145 prostate
[12] = test system: K-562 leukemia
[13] = test system: MALME-3M melanoma
[14] = test system: MDA-MB-231 breast
[15] = test system: RXF 393 renal
[16] = test system: SF-268 CNS
[17] = test system: SF-295 CNS
[18] = test system: SF-539 CNS
[19] = test system: UACC-257 melanoma
[20] = test system: M14 melanoma

Row | Compound | growth [1] [%] | growth [2] [%] | growth [3] [%] | growth [4] | growth [5] | growth [6] [%] | growth [7] | growth [8] [%] | growth [9] | growth [10] | growth [11] [%] | growth [12] | growth [13] | growth [14] | growth [15] | growth [16] [%] | growth [17] | growth [18] [%] | growth [19] [%] | growth [20]
1 | CC(=O)Cc1cccnc1 | 96.5 | 95.4 | 102 | 108% | 105% | 102 | 96.3% | 101 | 103% | 115% | 110 | 86.7% | 103% | 99.9% | 103% | 104 | 99.2% | 102 | 96.8 | 101%
2 | NC(CCCC(N)C(=O)c1ccccc1)C(=O)O (stereo not given) | 98.4 | 102 | 87.7 | 90.3% | 112% | 116 | 64.4% | 92.8 | 102% | 104% | 105 | 98.9% | 95.9% | 109% | 112% | 99.6 | 102% | 97.5 | 82.5 | 102%
3 | O=C(Nc1ccc(-n2cc(-c3ccncc3)c(-c3ccc(O)c(Cl)c3)n2)cc1)c1ccc(Cl)c(Cl)c1 | 43.7 | 74.6 | 71.5 | 27.5% | 22.3% | 14.9 | 26.3% | 33.1 | -41.6% (active) | 64.9% | 46.1 | 11.7% | 46.8% | -33.8% (active) | -83.2% (active) | 54.5 | -16.3% (active) | 10.6 | 69.5 | -35.7% (active)
4 | COc1ccc2c(c1)/C(=C/c1c(-c3cc(OC)c(OC)c(OC)c3Br)nc3sccn13)C(=O)N2 | 101 | 86.1 | 88.9 | 59.2% | 111% | 60.8 | 68.1% | 101 | 93.4% | 117% | 114 | 76% | 62.1% | 81.4% | 118% | 116 | 105% | 95.3 | 110 | 115%
5 | S=c1n(CNc2ccc(Cl)nn2)nc(-c2cc(Cl)cc(Cl)c2Cl)n1/N=C/c1ccc(Cl)cc1 | 88.5 | 96.1 | 74.9 | 81.6% | 110% | 34.3 | 72.2% | 138 | 81.9% | 132% | 109 | 71.7% | 89.3% | 92.9% | 149% | 107 | 70% | 101 | 106 | 55.8%
6 | O=C1CCC(=O)N1C1CCCCC1 | 93 | 97.1 | 81.5 | 93.3% | 104% | 102 | 103% | 115 | 106% | 101% | 107 | 107% | 82.6% | 103% | 109% | 97.6 | 97.5% | 101 | 108 | 94.5%
7 | Cc1cccc[n+]1CCC[n+]1ccccc1C | 99.8 | 98.4 | 109 | 84.9% | 106% | 86 | 88.1% | 95.7 | 84.2% | 91.1% | 111 | 103% | 105% | 115% | 111% | 107 | 103% | 98.9 | 111 | 89.4%
8 | CC(C)C1(C(C)C)NC(=O)NC1=O | 99.2 | 102 | 119 | 96.6% | 99.9% | 93.2 | 94.8% | 101 | 101% | 117% | 93.7 | 108% | 163% | 109% | 107% | 94 | 99.4% | 91.6 | 106 | 110%
9 | O=C1C(Cl)=C(Nc2cccc3cc4ccccc4nc23)C(=O)c2ccccc21 | 54.7 | 67.2 | 51 | 45.9% | 18.2% | 74.9 | 22.3% | 29.8 | 50.1% | 12% | 44 | 27.9% | 48.9% | 44% | 65.2% | 45 | 53.8% | 40.7 | 45.6 | 56.4%
10 | NC(=O)C1=C[C@H]2[C@H]3C=C[C@@]2(O)C(=O)O[C@@H]3O1 | 67 | 47.6 | 93.8 | 82.3% | 99.2% | 40.7 | 63.3% | 80.7 | 61.4% | 38.8% | 45.9 | 61.8% | 4.54% (active) | 61.5% | 8.42% (active) | 58.2 | 88.5% | 65.6 | 28.9 | 32%
11 | CC1OC(n2c3ccccc3c3c4c(c5c6ccccc6[nH]c5c32)C(=O)N(CCN[C@@H]2CCC[C@H]2N)C4=O)CC(O)C1O (stereo not given in full) | 13.2 | 17.4 | 25.4 | 5.12% (active) | -62% (active) | 72 | -9.89% (active) | 14.1 | 32.2% | 1.5% (active) | 31.8 | 1.43% (active) | 24.9% | 16.4% | 33.7% | 30.6 | 8.14% (active) | 17.8 | 29.8 | 18.7%
12 | S=C=NP1(N=C=S)=NP(N=C=S)(N=C=S)=NP(N=C=S)(N=C=S)=NP(N=C=S)(N=C=S)=N1 (stereo not given) | 97.7 | 94 | 80.9 | 85.4% | 111% | 93.2 | 72.2% | 79.2 | 89.4% | 118% | 113 | 86.4% | 91.4% | 105% | 109% | 103 | 97.8% | 94.7 | 94.8 | 93.4%
13 | COc1ccc(CNc2nc3ccccc3c3c(=O)c4ccccc4sc23)cc1OC | 80.9 | 75.6 | 80.6 | 79.8% | 63.3% | 42.8 | 77.4% | 61.6 | 76.8% | 79.4% | 74 | 69.3% | 66.6% | 61.5% | 61% | 78.7 | 68.3% | 81 | 88.6 | 86.2%
14 | CC(=O)Nc1ccc(OC(=O)c2ccccc2O)cc1 | 99.5 | 106 | 111 | 99.8% | 106% | 85 | 106% | 102 | 107% | 108% | 110 | 88.1% | 105% | 108% | 114% | 106 | 95.3% | 108 | 111 | 109%
15 | Cc1ccc(=O)n(-c2ccc(Br)cc2F)c1 | 98.4 | 85.4 | 102 | 94% | 110% | 77.3 | 104% | 98.7 | 99.5% | 110% | 109 | 99.4% | 101% | 103% | 103% | 104 | 100% | 98.9 | 102 | 97.4%
